# Measured values from publication PMC4336329 (PLoS ONE, 2015).
# Screen size: about 310,000 compounds; about 2,200 (0.71%) showed an effect of 50% or more. The effect is printed as a negative number. The entries come from a sample that favours strong results as a whole.
# Target: human ether-à-go-go-related gene (hERG) potassium channel (human, UniProt Q12809)
# Assay: primary screen, population patch clamp on CHO cells stably expressing hERG; higher = less effect of the substance
# human ether-à-go-go-related gene (hERG) potassium channel, sequence (Q12809 whole entry, looked up): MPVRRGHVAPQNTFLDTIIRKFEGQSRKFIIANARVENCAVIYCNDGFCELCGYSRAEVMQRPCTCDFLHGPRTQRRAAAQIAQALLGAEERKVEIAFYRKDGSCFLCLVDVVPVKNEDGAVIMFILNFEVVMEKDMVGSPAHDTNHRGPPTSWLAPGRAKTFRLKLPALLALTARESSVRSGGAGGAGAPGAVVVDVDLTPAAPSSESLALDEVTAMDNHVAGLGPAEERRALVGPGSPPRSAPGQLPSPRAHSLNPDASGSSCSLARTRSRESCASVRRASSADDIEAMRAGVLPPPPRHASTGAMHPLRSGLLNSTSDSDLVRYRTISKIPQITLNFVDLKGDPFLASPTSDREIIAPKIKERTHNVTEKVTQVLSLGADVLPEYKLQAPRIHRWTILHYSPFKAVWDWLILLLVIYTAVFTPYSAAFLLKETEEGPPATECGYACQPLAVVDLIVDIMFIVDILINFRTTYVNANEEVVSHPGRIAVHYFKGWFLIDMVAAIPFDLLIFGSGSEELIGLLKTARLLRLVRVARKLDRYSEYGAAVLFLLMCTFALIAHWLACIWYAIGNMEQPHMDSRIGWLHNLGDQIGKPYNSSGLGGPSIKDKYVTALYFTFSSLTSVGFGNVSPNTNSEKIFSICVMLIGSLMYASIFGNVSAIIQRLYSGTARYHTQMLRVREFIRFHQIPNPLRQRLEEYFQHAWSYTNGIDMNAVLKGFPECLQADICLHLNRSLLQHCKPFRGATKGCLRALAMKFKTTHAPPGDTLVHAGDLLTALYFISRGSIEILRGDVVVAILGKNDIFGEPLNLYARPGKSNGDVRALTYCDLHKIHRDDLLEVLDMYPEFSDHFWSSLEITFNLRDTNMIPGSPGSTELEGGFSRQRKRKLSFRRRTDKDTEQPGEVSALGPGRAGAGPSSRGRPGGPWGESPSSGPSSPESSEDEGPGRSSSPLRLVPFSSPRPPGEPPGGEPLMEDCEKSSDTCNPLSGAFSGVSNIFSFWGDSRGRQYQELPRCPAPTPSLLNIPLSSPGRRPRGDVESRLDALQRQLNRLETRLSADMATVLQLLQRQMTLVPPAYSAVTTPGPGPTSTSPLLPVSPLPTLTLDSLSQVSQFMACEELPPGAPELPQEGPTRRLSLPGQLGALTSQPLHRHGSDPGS
row,Structure (SMILES),"hERG current change (%, negative = inhibition) at 1uM [%]"
1,O=C(NC1CC1)c1ccc(F)cc1Cl,14.2
2,O=C(/C=C/c1ccc(Cl)cc1)N1CCN(Cc2ccccc2)CC1,-12.8
3,Cc1cc([N+](=O)[O-])ccc1NCc1cccc([N+](=O)[O-])c1,-56.6
4,O=C(CSc1nnc(-c2ccccc2Br)o1)Nc1cccc2ccccc12,3.82
5,CSCCC(/C(O)=C(\C#N)c1nc2ccccc2[nH]1)N1C(=O)c2ccccc2C1=O (stereo not drawn),5.68
6,O=C(c1cc2cc([N+](=O)[O-])ccc2oc1=O)N1CCN(C2CCCCC2)CC1,-60.8
7,CCOc1ccc(N(CC(=O)N/N=C/c2cccnc2)S(C)(=O)=O)cc1,12.9
8,CCN1CCN(c2c(Cl)cccc2NC(=O)c2ccc(Br)o2)CC1,-59.3
9,CCN1CCN(C(=O)/C(=C/c2ccco2)NC(=O)c2ccccc2)CC1,-57.1
10,COC(=O)C1=CNC=C(C(=O)OC)C1c1cccc(OC)c1,9.02
11,O=C1C=C(NCc2ccncc2)CC(c2ccccc2)C1 (stereo not drawn),-22.8
12,CCOC(=O)C1=CC[C@H]2c3c(c4ccccc4n3C)C[C@H]1N2C,15.5
13,O=C(CCNS(=O)(=O)c1cccs1)N1CCN(c2cccc(C(F)(F)F)c2)CC1,-2.16
14,CS(=O)(=O)c1ccc(Cl)c(NC(=O)c2cc(S(=O)(=O)N3CCOCC3)ccc2N2CCCC2)c1,-60.2
15,Cc1ccc2c(c1)c1c3n2CCN=C3CCC1.Cl,-65.6
16,CCOC(=O)NCc1ccccc1,-5.01
17,Cc1ccc(CSc2ccc3nnc(-c4ccccn4)n3n2)cc1,-36.5
18,COc1ccc(CCNC(=O)c2ccc3c(=O)n(Cc4ccco4)c(=S)[nH]c3c2)cc1OC,13.6
19,COc1ccc(/C=C/C(=O)Oc2ccc(C)cc2)cc1,1.29
20,COc1ccc(-c2cc(C)no2)cc1S(=O)(=O)N(C)c1ccc(C)cc1,4.37
21,CCCCSc1nnc(-c2ccc(NC(=O)CCc3ccccc3)cc2)n1C,19.5
22,Cc1[nH]c(C)c(S(=O)(=O)NCCc2ccc(S(N)(=O)=O)cc2)c1C(=O)N1CCCC1,12.3
23,O=C(NCC1CCCN(Cc2ccc3nonc3c2)C1)c1ccc(F)cc1 (stereo not drawn),-13.9
24,COc1cccc(CNC(=O)CCC2CCCN(C/C=C/c3ccccc3OC)C2)c1 (stereo not drawn),-34.5
25,O=C(NC1CCN(Cc2ccccc2)CC1)c1ccc2c(c1)[nH]c(=O)n2Cc1ccc(F)cc1,6.14
26,Cc1cc(C)nc(-n2nc(C)cc2NC(=O)CN2CCc3ccccc3C2)n1,-26.4

row,Structure (SMILES),"hERG current change (%, negative = inhibition) at 1uM [%]"
1,CC1CCN(CCCNC(=O)CCc2nnc3n(CCc4ccccc4)c(=O)c4ccccc4n23)CC1,-52.4
2,Cc1cc2c(=O)n(Cc3ccco3)c(SCC(=O)N3CCCc4ccccc43)nc2s1,0.209
3,Cc1ccc(Oc2nc(C(F)(F)F)nc3ccccc23)cc1,6.66
4,COc1ccccc1-n1c(/C=C/c2ccc(O)cc2)nc2ccccc2c1=O,13
5,CCOC(=O)c1cc2[nH]c3ccccc3c2[n+](-c2ccc([N+](=O)[O-])cc2)c1N.O=C([O-])C(F)(F)F,-13.8
6,CN(Cc1ccccc1)C(=O)C1CCN(S(=O)(=O)c2ccc(-n3cnnn3)cc2)CC1,-62
7,CCOC(=S)SCC(=O)Nc1nc(-c2ccc(Br)cc2)cs1,-92
8,CC1(C)Cc2c(cnn2-c2ccc(F)cc2)C(NC(=O)CCn2cncn2)C1 (stereo not drawn),-40.7
9,CC(=O)NC(=S)Nc1ccccc1N1CCN(C(=O)c2ccccc2)CC1,10.6
10,CCN(CC)CCCNC(=O)c1cn(C)c2ccc(S(=O)(=O)N(C)C3CCCCC3)cc2c1=O,12.2
11,Cc1ccc(-c2cc(-c3ccccc3)cc(-c3ccccc3)[n+]2-c2ccccc2)cc1.[O-][Cl+3]([O-])([O-])[O-],-80.4
12,Brc1ccc(C=Nc2ccc3c(c2)OCCOCCOCCO3)s1,-58.3
13,Cc1ccc(=O)n(C(C(=O)NCc2ccco2)C(=O)c2ccc(F)cc2)c1 (stereo not drawn),6.1
14,CC(C)c1ccc(CNc2ccc([N+](=O)[O-])cn2)cc1,9.11
15,Cc1ccccc1CN1C2=NCCCN2c2ccccc21.Cl,-27.3
16,Cc1c(CC(=O)N[C@@H](C)C(=O)O)c(=O)oc2cc3occ(-c4ccccc4)c3cc12,18.2
17,Cc1ccc(CS(=O)(=O)c2ncn[nH]2)cc1,21
18,Cc1ccc(-n2nc3c(c2NC(=O)C2CC2)CS(=O)(=O)C3)cc1,-0.97
19,CN1CCN(C(=O)/C(=C\c2cccs2)NC(=O)c2ccco2)CC1,-65.2
20,COc1ccc(CC(=O)Nc2cc(S(=O)(=O)N3CCCCC3)ccc2N2CCN(C)CC2)cc1,-7.26
21,Cc1cccnc1NC(=O)Nc1cccc2ccccc12,0.589
22,O=C(CSc1nc2c(sc3ccccc32)c(=O)n1CCCN1CCCC1)NCc1ccccc1,-67.9
23,CC(C)(C)CN1CCNC(=O)C1CC(=O)NCCc1cnn(-c2ccccc2)c1 (stereo not drawn),5.53
24,COc1ccccc1N1CCN(S(=O)(=O)c2cc(Br)cnc2N)CC1,15.3
25,COc1cc(CN2CCN(c3ccccc3C)CC2)cc([N+](=O)[O-])c1O,7.17
